Compound: C#CCNC(=O)CCSSCCC(=O)NCCc1ccc(C=O)c(C=O)c1
Assay: lysine labeling ratio R10:1 (500 µM / 50 µM probe), SILAC-ABPP in living cells; higher = lower intrinsic lysine reactivity toward the probe, active = 2 or less
Conditions: HeLa; probe concentrations 500 vs 50 µM
Outline: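 SILAC light and heavy living HeLa cells in PBS at room temperature were labelled with 50 µM or 500 µM of an alkyne-tagged, disulfide-linked lysine probe, with forward and reverse label swaps. Mixed lysates were clicked to biotin-azide, trypsin-digested, captured on neutravidin, DTT-released, alkylated and analysed by LC-MS/MS on a TIMS-TOF Pro. R is the filtered median high-probe/low-probe MS1 peptide ratio per lysine, then the median across forward and reverse replicates. Ratios are capped at 20.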

Sequence of UniProt P19438 (P19438 whole entry): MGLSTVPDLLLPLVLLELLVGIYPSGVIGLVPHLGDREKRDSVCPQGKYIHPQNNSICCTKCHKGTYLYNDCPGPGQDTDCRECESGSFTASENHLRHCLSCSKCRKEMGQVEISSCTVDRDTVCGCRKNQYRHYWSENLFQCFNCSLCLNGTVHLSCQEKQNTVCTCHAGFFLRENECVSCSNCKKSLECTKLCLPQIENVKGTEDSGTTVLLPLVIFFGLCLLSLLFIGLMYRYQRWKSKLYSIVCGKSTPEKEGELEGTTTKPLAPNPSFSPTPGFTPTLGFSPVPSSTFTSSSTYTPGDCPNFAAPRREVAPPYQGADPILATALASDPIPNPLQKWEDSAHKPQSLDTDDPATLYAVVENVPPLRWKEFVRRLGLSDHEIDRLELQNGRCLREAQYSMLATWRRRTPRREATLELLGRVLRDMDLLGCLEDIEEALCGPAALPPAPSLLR
Sequence of UniProt P02751 (P02751 whole entry): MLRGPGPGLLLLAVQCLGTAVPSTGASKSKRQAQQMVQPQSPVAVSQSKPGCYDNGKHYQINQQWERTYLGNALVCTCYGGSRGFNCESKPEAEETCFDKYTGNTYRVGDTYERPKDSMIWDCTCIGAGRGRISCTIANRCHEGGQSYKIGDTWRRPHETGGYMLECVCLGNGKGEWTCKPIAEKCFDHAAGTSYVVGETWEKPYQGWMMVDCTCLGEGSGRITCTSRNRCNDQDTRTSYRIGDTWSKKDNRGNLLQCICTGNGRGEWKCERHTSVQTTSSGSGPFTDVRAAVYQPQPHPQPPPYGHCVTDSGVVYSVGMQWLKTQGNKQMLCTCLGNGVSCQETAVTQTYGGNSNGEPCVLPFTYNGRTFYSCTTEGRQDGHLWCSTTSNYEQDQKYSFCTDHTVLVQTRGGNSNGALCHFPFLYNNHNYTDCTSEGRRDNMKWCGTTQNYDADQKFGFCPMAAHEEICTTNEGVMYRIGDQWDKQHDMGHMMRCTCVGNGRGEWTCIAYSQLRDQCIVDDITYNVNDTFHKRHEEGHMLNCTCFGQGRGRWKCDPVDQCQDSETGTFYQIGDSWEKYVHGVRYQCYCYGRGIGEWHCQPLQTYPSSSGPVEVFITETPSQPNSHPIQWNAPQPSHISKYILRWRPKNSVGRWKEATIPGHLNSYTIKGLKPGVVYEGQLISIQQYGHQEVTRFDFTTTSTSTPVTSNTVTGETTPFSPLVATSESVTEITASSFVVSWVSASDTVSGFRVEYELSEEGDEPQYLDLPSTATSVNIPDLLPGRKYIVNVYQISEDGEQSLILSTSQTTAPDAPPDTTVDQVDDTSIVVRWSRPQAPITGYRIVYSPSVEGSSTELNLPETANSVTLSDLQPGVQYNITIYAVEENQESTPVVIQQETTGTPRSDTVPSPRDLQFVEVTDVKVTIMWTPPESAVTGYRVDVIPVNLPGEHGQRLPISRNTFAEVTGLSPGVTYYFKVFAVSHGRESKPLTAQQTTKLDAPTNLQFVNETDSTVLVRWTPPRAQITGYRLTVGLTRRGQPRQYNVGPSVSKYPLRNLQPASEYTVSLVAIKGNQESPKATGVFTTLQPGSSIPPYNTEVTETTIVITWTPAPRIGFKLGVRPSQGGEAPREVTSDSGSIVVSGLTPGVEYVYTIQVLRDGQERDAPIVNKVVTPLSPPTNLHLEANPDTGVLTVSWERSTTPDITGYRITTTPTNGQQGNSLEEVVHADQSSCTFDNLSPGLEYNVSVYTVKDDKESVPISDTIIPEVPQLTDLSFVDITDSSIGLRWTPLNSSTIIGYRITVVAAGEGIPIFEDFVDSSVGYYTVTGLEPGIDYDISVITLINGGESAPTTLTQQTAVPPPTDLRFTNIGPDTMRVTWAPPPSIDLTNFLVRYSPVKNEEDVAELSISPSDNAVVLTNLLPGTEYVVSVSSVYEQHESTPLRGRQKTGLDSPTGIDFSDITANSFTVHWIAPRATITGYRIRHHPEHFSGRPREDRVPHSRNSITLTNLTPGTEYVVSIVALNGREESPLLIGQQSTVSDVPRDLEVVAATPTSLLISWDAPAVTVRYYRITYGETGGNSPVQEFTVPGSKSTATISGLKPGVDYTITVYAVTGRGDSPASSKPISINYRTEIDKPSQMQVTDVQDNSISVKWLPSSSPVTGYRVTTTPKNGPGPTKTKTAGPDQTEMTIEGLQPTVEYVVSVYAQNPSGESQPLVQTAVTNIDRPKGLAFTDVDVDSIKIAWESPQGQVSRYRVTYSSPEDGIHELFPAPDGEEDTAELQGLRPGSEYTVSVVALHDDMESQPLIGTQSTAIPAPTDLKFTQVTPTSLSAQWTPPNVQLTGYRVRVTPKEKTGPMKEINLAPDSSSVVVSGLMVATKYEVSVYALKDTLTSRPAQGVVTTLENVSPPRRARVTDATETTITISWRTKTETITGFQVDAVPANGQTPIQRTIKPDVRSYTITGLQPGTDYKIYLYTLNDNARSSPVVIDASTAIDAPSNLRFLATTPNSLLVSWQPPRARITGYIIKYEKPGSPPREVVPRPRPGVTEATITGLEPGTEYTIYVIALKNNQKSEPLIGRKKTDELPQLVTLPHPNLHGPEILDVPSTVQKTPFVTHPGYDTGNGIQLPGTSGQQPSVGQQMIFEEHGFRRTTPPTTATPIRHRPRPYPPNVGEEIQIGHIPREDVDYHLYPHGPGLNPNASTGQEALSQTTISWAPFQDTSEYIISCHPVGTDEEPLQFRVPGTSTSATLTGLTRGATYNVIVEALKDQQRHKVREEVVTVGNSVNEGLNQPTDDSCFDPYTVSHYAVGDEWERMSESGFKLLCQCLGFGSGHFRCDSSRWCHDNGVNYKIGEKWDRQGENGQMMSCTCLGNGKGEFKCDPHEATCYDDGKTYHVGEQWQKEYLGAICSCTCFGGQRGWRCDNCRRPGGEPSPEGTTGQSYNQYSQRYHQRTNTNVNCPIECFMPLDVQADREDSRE
Sequence of UniProt Q13442 (Q13442 whole entry): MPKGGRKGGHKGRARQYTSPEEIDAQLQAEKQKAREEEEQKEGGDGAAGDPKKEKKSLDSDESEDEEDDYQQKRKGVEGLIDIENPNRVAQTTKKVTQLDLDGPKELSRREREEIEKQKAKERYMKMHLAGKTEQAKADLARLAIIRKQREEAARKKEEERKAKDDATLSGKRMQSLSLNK
Sequence of UniProt P06727 (P06727 whole entry): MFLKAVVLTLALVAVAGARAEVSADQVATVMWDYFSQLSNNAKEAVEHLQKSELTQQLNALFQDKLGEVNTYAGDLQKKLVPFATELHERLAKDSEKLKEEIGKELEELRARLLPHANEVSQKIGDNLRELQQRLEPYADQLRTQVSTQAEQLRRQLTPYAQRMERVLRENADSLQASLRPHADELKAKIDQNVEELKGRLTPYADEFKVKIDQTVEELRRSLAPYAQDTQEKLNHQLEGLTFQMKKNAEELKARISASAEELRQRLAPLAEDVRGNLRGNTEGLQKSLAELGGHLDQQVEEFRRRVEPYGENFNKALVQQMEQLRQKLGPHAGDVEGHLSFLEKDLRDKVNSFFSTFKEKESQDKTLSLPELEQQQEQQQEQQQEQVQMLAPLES
Sequence of UniProt Q99497 (Q99497 whole entry): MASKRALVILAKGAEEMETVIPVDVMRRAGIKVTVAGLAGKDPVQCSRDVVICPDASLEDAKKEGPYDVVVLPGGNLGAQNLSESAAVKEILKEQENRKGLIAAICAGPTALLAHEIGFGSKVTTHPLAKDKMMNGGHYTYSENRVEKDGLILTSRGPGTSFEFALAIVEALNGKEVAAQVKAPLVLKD
Sequence of UniProt Q13275 (Q13275 whole entry): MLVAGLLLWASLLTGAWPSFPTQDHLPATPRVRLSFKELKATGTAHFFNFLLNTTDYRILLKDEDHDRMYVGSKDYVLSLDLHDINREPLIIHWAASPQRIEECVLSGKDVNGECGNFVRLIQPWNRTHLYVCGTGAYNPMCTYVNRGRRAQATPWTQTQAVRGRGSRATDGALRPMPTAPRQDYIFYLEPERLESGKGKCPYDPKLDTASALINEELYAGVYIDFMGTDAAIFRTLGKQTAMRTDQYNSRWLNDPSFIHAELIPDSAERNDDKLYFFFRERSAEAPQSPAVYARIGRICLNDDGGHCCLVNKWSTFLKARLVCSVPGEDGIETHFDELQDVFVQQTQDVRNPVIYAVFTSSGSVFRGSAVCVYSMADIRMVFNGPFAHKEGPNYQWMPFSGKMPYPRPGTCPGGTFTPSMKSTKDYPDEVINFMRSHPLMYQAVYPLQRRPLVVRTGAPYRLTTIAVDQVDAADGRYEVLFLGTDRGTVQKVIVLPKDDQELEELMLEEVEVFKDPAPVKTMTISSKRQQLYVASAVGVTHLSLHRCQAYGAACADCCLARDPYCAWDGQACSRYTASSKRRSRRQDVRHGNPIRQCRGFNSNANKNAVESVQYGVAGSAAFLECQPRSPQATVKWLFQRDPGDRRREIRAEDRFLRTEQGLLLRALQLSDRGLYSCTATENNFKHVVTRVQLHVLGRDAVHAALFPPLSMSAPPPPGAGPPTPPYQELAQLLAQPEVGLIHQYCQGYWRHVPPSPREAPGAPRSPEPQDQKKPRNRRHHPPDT
Sequence of UniProt P07355 (P07355 whole entry): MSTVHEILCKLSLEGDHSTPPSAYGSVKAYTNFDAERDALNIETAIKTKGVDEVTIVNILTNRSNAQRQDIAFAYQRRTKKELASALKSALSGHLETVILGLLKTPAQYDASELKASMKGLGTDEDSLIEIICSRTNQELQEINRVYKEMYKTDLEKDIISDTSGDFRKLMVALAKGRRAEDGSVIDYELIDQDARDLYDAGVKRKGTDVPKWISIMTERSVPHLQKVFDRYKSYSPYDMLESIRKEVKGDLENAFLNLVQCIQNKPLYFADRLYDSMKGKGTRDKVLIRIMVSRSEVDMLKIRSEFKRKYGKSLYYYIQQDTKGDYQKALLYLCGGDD

Lysine labeling ratio R10:1, active:
UniProt O95980 (lysine site: K747) 1.22, PDAP1 (lysine site: K181) (UniProt Q13442) 1.83, DYNC1H1 (lysine site: K2286) (UniProt Q14204) 1.93, PARK7 (lysine site: K188) (UniProt Q99497) 1.98, SPTAN1 (lysine site: K1838) (UniProt Q13813) 0.73, ITGAV (lysine site: K400) (UniProt P06756) 0.958, APOA4 (lysine site: K79) (UniProt P06727) 1.22, TNFRSF1A (lysine site: K107) (UniProt P19438) 1.07

Lysine labeling ratio R10:1, inactive:
FN1 (lysine site: K269) (UniProt P02751) 9.87, UniProt Q13275 (lysine site: K62) 3.35, CKAP4 (lysine site: K191) (UniProt Q07065) 2.86, UniProt Q99623 (lysine site: K262) 3.03, ROR2 (lysine site: K285) (UniProt Q01974) 3.36, PSEN1 (lysine site: K109) (UniProt P49768) 2.61, ANXA2 (lysine site: K204) (UniProt P07355) 7.37, UniProt P62888 (lysine site: K9) 2.95, L1CAM (lysine site: K998) (UniProt P32004) 6.57
